According to PubChem BioAssay (NCI):
Compounds without any hit were thinned out: in the full panel of roughly 83,000, 20% have a hit.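 Cells were grown in 96-well plates and exposed to the test compound at a single concentration for 48 hours; results are reported as percent growth, with values below 10 considered active.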 Values without a mark were called inactive. Calls of active or inactive are those of the source.

Assays:
Assay in all cases: NCI-60 one-dose screen, 48 h (100 = growth as untreated, 0 = no growth, -100 = all killed)
Conditions in all cases: 10 µM
SR leukemia = tested on: SR leukemia
OVCAR-8 ovarian = tested on: OVCAR-8 ovarian
OVCAR-5 ovarian = tested on: OVCAR-5 ovarian
OVCAR-4 ovarian = tested on: OVCAR-4 ovarian
SK-OV-3 ovarian = tested on: SK-OV-3 ovarian
IGROV1 ovarian = tested on: IGROV1 ovarian
OVCAR-3 ovarian = tested on: OVCAR-3 ovarian
HS 578T breast = tested on: HS 578T breast
NCI/ADR-RES ovarian = tested on: NCI/ADR-RES ovarian
T-47D breast = tested on: T-47D breast
BT-549 breast = tested on: BT-549 breast
MDA-MB-435 melanoma = tested on: MDA-MB-435 melanoma
SW-620 colon = tested on: SW-620 colon
MCF7 breast = tested on: MCF7 breast
HCT-116 colon = tested on: HCT-116 colon
HCC-2998 colon = tested on: HCC-2998 colon
KM12 colon = tested on: KM12 colon
RPMI-8226 leukemia = tested on: RPMI-8226 leukemia

SMILES	growth (SR leukemia)	growth (OVCAR-8 ovarian)	growth (OVCAR-5 ovarian)	growth (OVCAR-4 ovarian)	growth (SK-OV-3 ovarian)	growth (IGROV1 ovarian)	growth (OVCAR-3 ovarian)	growth (HS 578T breast)	growth (NCI/ADR-RES ovarian)	growth (T-47D breast)	growth (BT-549 breast)	growth (MDA-MB-435 melanoma)	growth (SW-620 colon)	growth (MCF7 breast)	growth (HCT-116 colon)	growth (HCC-2998 colon)	growth (KM12 colon)	growth (RPMI-8226 leukemia)
Cc1[nH]c2ccccc2c1/C=N/Nc1ncnc2sc3c(c12)CCN(CC(=O)OC(C)(C)C)C3	23.4%	69%	130%	104%	108%	79.8%	83.1%	77.7%	66.1%	80.7%	81.4%	32.3%	60%	65.4%	40.8%	99.5%	76%	
Clc1ccc(Cc2ccncc2)cc1	97.6%	99%			113%		110%	105%	108%		99.9%	112%	105%	97.5%	101%	95.6%	102%	109%
S=c1cnc2ccccc2[nH]1	103%	96.2%		105%	96%		106%	91.5%	98.6%	81.9%	103%	101%	91%	72.9%	88.3%	67.6%	93.9%	100%
OCCn1cccn1	101%	116%		117%	104%		104%	111%	97.5%	102%	110%	102%	101%	116%	110%	97.1%	102%	98.2%
C=CCN(CC=C)C(=O)[C@H](CC)[C@@H]1CC[C@@H](C)[C@@H]([C@H](C)[C@@H](O)[C@@H](C)C(=O)[C@H](CC)C2O[C@]3(C=C[C@@H](O)[C@]4(CC[C@@](C)([C@H]5CC[C@](O)(CC)[C@H](C)O5)O4)O3)[C@H](C)C[C@@H]2C)O1 (stereo partly drawn)	36.9%	16%	31.9%	25.4%	4.44% (active)	10.7%	14.6%	13.4%	1.02% (active)	9.12% (active)	27.3%	6% (active)	12.3%	1.92% (active)	9.64% (active)	12.6%		
O=C1c2ccccc2C(=O)c2c1ccc(C(Br)Br)c2[N+](=O)[O-]	-32% (active)	43.1%		-23.9% (active)	88.1%	-55% (active)	-84% (active)	103%	50.3%	-36.2% (active)		81.5%	-23.6% (active)	-40% (active)	-63.9% (active)	82%	49.9%	-7.34% (active)
COc1ccc(/C=C2/SC(=S)NC2=O)c(OC)c1OC	72.4%	91.5%		87.7%	91.1%	105%	89.6%	63.6%	85.2%	63.2%	91.1%	78.5%	93.9%	80.4%	85.8%		93.3%	79.4%
COc1cc2c3c(n([C@H]4CCOC4)c(=O)c2cc1OC)-c1cc2c(cc1C3=O)OCO2	13.6%	35.2%	71.6%	70.9%	24.6%	62%	46.9%	107%	27.5%	11.8%	48.2%	59.3%	46.2%	14.2%	31%	70.5%	57.1%	
N#Cc1c(-c2ccc(Cl)cc2)n(O)c2ccccc12	9.6% (active)	26.1%	66%	26.5%	12.9%	4.22% (active)	4.13% (active)	-21.6% (active)	2.73% (active)	13.2%	0.694% (active)	2.57% (active)	15.3%	17.5%	12.9%	47.2%	15.9%	
CCCCCCCCCCCCCCCCCC[n+]1ccc2c(C)c3c(c(C)c2c1)c1cc(O)ccc1n3CC	12.2%	7.3% (active)	42.5%	18.2%	22.2%	6.43% (active)	4.31% (active)	9.04% (active)	72.3%	23.5%	-11% (active)	-53.4% (active)	13.3%	28.3%	7.88% (active)	31.5%	10.8%	
COc1ccc(-c2nn(-c3cccc(Cl)c3)cc2-c2nc(N)[nH]c(=O)c2C#N)cc1	19.3%	96.4%	94.3%	85.7%	90%	61%	106%	76.6%	66.3%	58.7%	64%	2.16% (active)	83.2%	51%	58%	80.9%	56%	
CCn1cc(CNc2ccc(C(=O)Nc3ccc4ccccc4c3)cc2)c(C)n1	46.2%	45%	94.4%	20.8%	11.8%	68%	55.9%	105%	23.3%	6.54% (active)	9.81% (active)	25.6%	87.6%	49%	40.5%	81.5%	55.5%	
CCCCN(CCCC)C(=O)[C@H](CC)[C@@H]1CC[C@@H](C)[C@@H]([C@H](C)[C@@H](O)[C@@H](C)C(=O)[C@H](CC)C2O[C@]3(C=CC(=O)[C@]4(CC[C@@](C)([C@H]5CC[C@](O)(CC)[C@H](C)O5)O4)O3)[C@H](C)C[C@@H]2C)O1 (stereo partly drawn)	75.1%	34.7%	39.4%	42.7%	51.9%	59.3%	31.5%	43.1%	78.2%	20.7%	62.7%	44.6%	25.7%	16.2%	19%	39%	55.6%	
COc1ccc(-c2cc(-c3ccccc3)nc(SCCCC(=O)NO)n2)cc1	12.3%	6.59% (active)	17%	13.5%	-20.5% (active)	-32.6% (active)	-22.8% (active)	13.8%	-40.5% (active)	-1.07% (active)	19.6%	-3.03% (active)	2.34% (active)	-5.14% (active)	3.36% (active)	-16.6% (active)	17.3%	
N#CC1=CC2CN(Cc3ccccc3)C1C1C(=O)N(c3ccccc3)C(=O)C21 (stereo not drawn)	93.4%	98.2%	101%	93.2%	97%	103%	111%	101%	91.6%	99.5%	95%	105%	95.2%	97.1%	101%	92.1%	103%	
COc1ccccc1-n1c(-c2csc(NC(C)=O)n2)n[nH]c1=S	82.8%	104%	119%	103%	103%	97.8%	117%	105%	96.2%	104%	94.7%	85.3%	105%	97.5%	100%	101%	104%	
Nc1ccc(-c2cccs2)cc1NC(=O)c1ccc(CCCC(=O)Nc2ccc(C3CC3N)cc2)cc1 (stereo not drawn)	-10.5% (active)	44.9%	86.2%	93%	68%	80.9%	63%	75.5%	87.5%	65.1%	96.5%	20.6%	23.7%	18.8%	3.29% (active)	99.7%	69.3%	
CCn1c(CSc2nc3ccccc3c(=O)n2CCc2ccccc2)n[nH]c1=S	73.1%	89.7%	91.9%	85.6%	97.9%	93.4%	102%	91%	73.7%	73.3%	72.3%	84.8%	97.5%	84%	65.5%	99%	92.3%	
